Screens (PubChem)
Sampled rows, rich in hits. Any-hit rate of the full collection: about 3.2%.
CRFBP-R2 agonist: agonists of CRF-BP/CRF-R2 complex, primary screen, cell-based, HEK293, calcium dye fluorescence, uHTS | calcium dye fluorescence (FLIPR); percent of saturating CRF peptide response | activation, % at 13.2 µM | CRF-binding protein / CRF receptor 2 complex (human) | 350,000 tested, 0.46% active;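 active = activation of at least 50%, plus an integration ratio under a set limit after plate pattern correction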;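 also: plate controls were neutral control wells without compound for no effect and CRF at EC100 for full effect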
CRFBP-R2 block: antagonists of CRF-BP/CRF-R2 complex, primary screen, cell-based, HEK293, calcium dye fluorescence, uHTS | inhibition, % at 11.8 µM | 350,000 tested, 0.59% active | CRF-induced calcium fluorescence;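 active = inhibition of the ligand-induced calcium signal above about 50% at the single tested concentration, limit read from the data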
FAS-TE inh: FAS thioesterase domain inhibitors, primary screen, biochemical, fluorescence intensity, uHTS. recombinant FAS-TE, OMFH fluorogenic substrate, fluorescence endpoint. AID 602261, 2012. 360,000 tested, 0.67% active. inhibition, % at 15 µM;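 active = compounds whose normalised, plate-corrected inhibition of enzyme fluorescence in the single-dose primary screen is 50% or more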;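 also: 0% = DMSO with enzyme and 100% = substrate without enzyme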
H9c2 protect: cardioprotection against H2O2-induced cell death, primary screen, uHTS, H9c2 cells, ATPLite luminescence. H9c2 cardiomyocytes, H2O2 injury protection, 2 h. protection from H2O2 cell death, % at 20 µM. 360,000 tested, 0.63% active. AID 588492, 2011;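 active = compounds giving at least 50% protection of heart cells from peroxide-induced death in the single-dose screen, raw or plate-pattern-corrected value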;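 also: 0% = DMSO wells with peroxide and 100% = DMSO wells without peroxide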
aDG glyco act: activators of alpha-DG glycosylation, primary screen, uHTS, Pro5-aDG cells, AlphaScreen | alpha-DG glycosylation AlphaScreen (IIH6); 0% Pro5, 100% B10-LARGE cell signal | AID 624168, 2012 | activation, % at 10 µM | 360,000 tested, 0.22% active;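 active = activation of at least 8% versus controls, or a plate z-score of at least 8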;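 also: Pro5 are CHO cells carrying HIG-tagged alpha-DG that lacks glycosylation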
PfGluPho inh: PfG6PD enzyme inhibitors, primary screen, biochemical, fluorescence intensity, uHTS; PfGluPho enzyme, NADPH resazurin-diaphorase fluorescence; 350,000 tested, 0.78% active; AID 504690, 2011; inhibition, % at 20 µM; glucose-6-phosphate dehydrogenase-6-phosphogluconolactonase (Plasmodium falciparum 3D7);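 active = inhibition reaching at least a set limit at 20 µM in the primary screen, cut at about 59% in these data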;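 also: 0% = DMSO wells with substrate and 100% = DMSO wells lacking glucose-6-phosphate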
PfGluPho conf: PfG6PD inhibitors, hit retest, confirmation, biochemical, fluorescence intensity, single concentration | shares compounds with PfGluPho inh | recombinant PfGluPho, NADPH-diaphorase-resazurin fluorescence | inhibition, % at 20 µM | 2,400 tested, 34% active;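 active = inhibition of at least 50% at 20 µM in any single replicate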;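 also: 0% = DMSO with substrate and 100% = DMSO lacking glucose-6-phosphate substrate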
Diaphorase 10uM: diaphorase inhibitors and chemical oxidizers, confirmation, counter-screen for P. falciparum G6PD inhibitor project, biochemical, fluorescence intensity, 10 µM NADPH; shares compounds with PfGluPho inh; diaphorase-coupled resazurin reduction, NADPH 10 uM; inhibition, % at 20 µM; 820 tested, 39% active;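 active = average inhibition reaching 50% or more with the compound at 20 µM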;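 also: resorufin red fluorescence formed as diaphorase reduces resazurin using NADPH; 0% = DMSO with enzyme and 100% = DMSO without enzyme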
Diaph ctr 30uM: diaphorase inhibitors and chemical oxidizers, confirmation, counter-screen for P. falciparum G6PD inhibitor project, biochemical, fluorescence intensity, 30 µM NADPH; shares compounds with PfGluPho inh; Diaphorase/resazurin coupled assay, resorufin fluorescence; inhibition, % at 20 µM; 820 tested, 29% active; AID 504863, 2011;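 active = inhibition averaging 50% or more, tested at 20 µM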;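 also: 0% = DMSO with enzyme and 100% = DMSO wells lacking diaphorase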
Active calls of the source: *; . = not tested or not shown.

SMILES	CRFBP-R2 agonist	CRFBP-R2 block	FAS-TE inh	H9c2 protect	aDG glyco act	PfGluPho inh	PfGluPho conf	others
COc1ccc2c(c1)CC/C(=C\Nc1ccc3c(c1)OCO3)C2=O	4.5	-23.3	16.2	-17.6	0.0	73.5*	56.9*	Diaphorase 10uM=3.0;Diaph ctr 30uM=9.6
S=C(Nc1ccccc1Cl)NC1CC2CCCC(C1)N2C1CC1 (stereo unspecified)	0.7	-7.2	-2.4	-4.5	0.5	16.5	.
CCCCCC(=O)NC(NC(=S)NC1CCS(=O)(=O)C1)C(Cl)(Cl)Cl (stereo unspecified)	-0.8	-13.6	-3.9	-3.7	0.2	62.8*	0.4
CC(C(=O)O)n1cc(C#N)c(=O)[nH]c1=O (stereo unspecified)	0.1	-4.2	-8.4	0.1	0.1	11.3	.
Cc1c(Cl)cccc1NC(=O)Cn1cccc1	0.1	-0.9	-4.0	5.5	0.6	8.3	.
O=C(CSc1nc2ccccc2c(=O)[nH]1)c1cccs1	0.3	18.6	-6.3	33.2	0.5	-28.0	.
S=C(NN=Cc1ccccn1)N(Cc1ccccn1)Cc1ccccn1	-1.3	7.4	-5.5	31.5	3.0	79.5*	55.3*	Diaphorase 10uM=-8.6;Diaph ctr 30uM=-1.2
CC1(C)Nc2ccccc2N(Cc2ccc([N+](=O)[O-])cc2)C1=O	-2.5	38.0	6.0	-2.2	-0.1	3.0	.
C=CCN1C(=O)c2ccc(C(=O)N(CC)CC(=O)Nc3c(F)cccc3F)cc2C1=O	-2.0	-3.5	-8.2	9.0	0.0	-16.3	.
Cc1ccc2c(CC(=O)N3CCN(c4ccccc4)CC3)coc2c1	0.0	-7.1	11.5	-8.0	-0.2	6.5	.
COc1ccc2c(c1)CC/C(=C/c1cc(OC)c(OC)c(OC)c1)C2=O	0.5	2.5	16.2	-1.9	0.2	-2.2	.
Cc1cc(C)c2c(=O)n(CC(=O)Nc3cccc(Cl)c3C)sc2n1	45.7	-31.9	-5.2	-21.4	0.4	105.6*	85.0*	Diaphorase 10uM=-12.5;Diaph ctr 30uM=-4.3
COc1ccc(NC(=S)N2C3CCC2CC(NC(=O)NC24CC5CC(CC(C5)C2)C4)C3)c(OC)c1 (stereo unspecified)	-0.9	-3.6	2.8	9.4	-0.1	-11.3	.
O=c1[nH]c2ccc(NS(=O)(=O)c3ccc(Cl)cc3)cc2[nH]1	-0.6	2.6	-7.9	-1.5	0.2	63.5*	1.8
CC(C)On1c(SCC(=O)N(C)C)nc2ccccc2c1=O	0.1	-2.5	.	.	.	10.8	.
Cc1cccc(OCCn2c(=S)[nH]c3ccccc32)c1	-1.1	4.5	4.3	-7.0	-0.1	68.2*	32.0
CCOC(=O)C1=C(C)NC(=O)NC1c1c(O)ccc2ccccc12 (stereo unspecified)	-1.5	7.6	-9.3	3.4	-0.2	-5.5	.
CC(C)Sc1nnc(NC(=O)c2ccc3c(c2)OCO3)s1	0.0	-20.7	3.4	1.5	0.0	99.9*	65.6*	Diaphorase 10uM=58.9*;Diaph ctr 30uM=46.0
Cc1c(N)cc2c(c1N)C(C)(C)CC2(C)C	-2.1	-6.3	-8.8	0.2	0.1	83.1*	45.7
O=C(O)C(Cc1ccc(Cl)cc1)NS(=O)(=O)c1ccc(Cl)cc1 (stereo unspecified)	-0.2	-1.0	2.9	-2.0	-0.1	-8.1	.
O=C(CN(Cc1ccco1)C(=O)c1ccccc1)Nc1ccc(Cl)c(Cl)c1	2.9	-23.5	46.9	-2.9	0.0	62.3*	17.9
O=C(Cc1cccs1)N=Nc1c(O)[nH]c2ccccc12	-1.3	-13.8	-5.7	-2.2	0.0	5.1	.
O=S(=O)(N/N=C/c1cccnc1)c1ccc(Cl)c(Cl)c1	-1.6	-6.8	0.7	-4.4	-0.2	16.3	.
CC(=O)N1CCN(CC(=O)Nc2cc(S(=O)(=O)N3CCOCC3)ccc2C)CC1	1.4	2.9	-4.7	2.7	-0.1	-7.5	.
COC(=O)c1sc(SC)c(S(=O)(=O)C(C)C)c1N/N=C(\C#N)C(=O)c1ccccc1	-2.5	25.1	-4.7	6.4	0.0	-10.7	.
SMILES	CRFBP-R2 agonist	CRFBP-R2 block	FAS-TE inh	H9c2 protect	aDG glyco act	PfGluPho inh	PfGluPho conf	others
CC(C)(C)C1CCSC2=NCCC[C@]2(c2ccccc2)C1 (stereo partly specified)	.	.	5.8	.	-0.1	.	.
Cc1nc(N2CCC3(CC2)OCCO3)c2nnn(Cc3ccccc3F)c2n1	0.5	31.2	5.2	-0.4	-0.1	61.4*	30.8
COc1ccc(Nc2ccc(OC)cc2)cc1	-1.1	2.4	6.4	-7.3	0.1	63.8*	25.2
CCN(CC)CC(C)(C)C(=O)/C=C/c1ccc(/C=C/C(=O)C(C)(C)CN(CC)CC)cc1	12.0	7.9	-8.5	-18.8	-0.4	64.2*	45.4
C[C@]12CC[C@@H]3c4ccc(O)cc4CC[C@H]3[C@@H]1CC[C@@H]2O	0.7	0.8	-4.9	2.9	0.2	-2.3	.
CCN(CC)C(=O)CSc1nc(-c2cccs2)cc(-c2cccs2)c1C#N	0.3	-8.0	19.3	38.0	-0.2	70.0*	14.6
COCCN1C=C2C(=O)C(C)(OC(=O)CCC(=O)OC)C(=O)C(Br)=C2C=C1c1ccc(OC)cc1 (stereo unspecified)	3.2	21.0	-9.1	6.8	0.0	93.7*	43.7
CC(C)c1cc2c(c(O)c1O)[C@@]13CCCC(C)(C)C1CC2OC3=O (stereo partly specified)	-1.0	4.9	5.3	2.3	-0.3	67.1*	50.7*	Diaphorase 10uM=-16.1;Diaph ctr 30uM=-23.8
CCOc1ccc(C(=S)NC2CCCCC2)cc1OCC	-0.4	1.3	0.5	0.0	0.0	65.2*	23.1
Cc1cccc(C(=O)OCc2cncs2)c1	-1.3	2.3	1.4	-0.7	-0.3	8.3	.
COc1cc(CNc2ccc(N3CCCC3)cc2)ccc1OCc1ccccc1F	1.4	-11.5	11.5	-13.0	0.1	97.4*	59.3*	Diaphorase 10uM=9.8;Diaph ctr 30uM=6.3
COc1ccc(C#Cc2ccc3c(c2)c(=O)c2ccccc2n3C)cc1	2.1	2.0	23.6	-11.6	0.6	41.1	.
CCOC(=O)c1c(NC(=O)C2CCCO2)sc(C(=O)OC(C)(C)C)c1C (stereo unspecified)	0.8	-11.6	1.3	-5.9	-0.1	63.1*	11.8
